Shown are actives, neighbours in structure and some others; about 4.6% of the full set was active somewhere.
FAS-TE inh – inhibitors of human fatty acid synthase thioesterase domain. recombinant FAS-TE, OMFH fluorogenic substrate, fluorescence endpoint. AID 602261. actives 0.67% (n = 360,000). inhibition, % at 15 µM. P49327;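 active = compounds whose normalised, plate-corrected inhibition of enzyme fluorescence in the single-dose primary screen is 50% or more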;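 also: 0% = DMSO with enzyme and 100% = substrate without enzyme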
GRIN3A LBD mod – modulates the human NR3A ligand-binding domain; NR3A LBD differential scanning fluorimetry, Tm shift; 0% = protein alone, 100% = glycine-bound protein; Tm shift relative to glycine control, % at 25 µM; actives 2.5% (n = 340,000);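 active = melting temperature shift of at least 10% of the positive control shift, at one fixed dose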
proKLK7 act – activators of human kallikrein-7 zymogen; activation, % at 7 µM; purified proKLK7, EDANS-DABCYL substrate fluorescence; 100% is mature enzyme control, 0% vehicle; AID 652039; P49862; actives 0.9% (n = 370,000);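 active = activation above the mean of all tested compounds plus 3 SD, computed per campaign excluding outliers beyond control limits, cut at about 13% in these data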
ADAM10 inh – ADAM10 inhibition, QFRET primary screen | O14672 | recombinant ADAM10, EDANS/DABCYL FRET peptide cleavage, 3 h | inhibition, % at 7 µM | actives 0.62% (n = 370,000) | AID 720582;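 active = inhibition above a per-campaign cutoff equal to the mean of compounds falling between control-based bounds plus 3 SD, cut at about 20% in these data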;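 also: 0% = DMSO wells while the 100% control is not disclosed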
ADAM17 inh – ADAM17 inhibition, QFRET primary screen | P78536 | recombinant ADAM17, EDANS/DABCYL FRET peptide cleavage | inhibition, % at 6.95 µM | actives 0.83% (n = 370,000);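 active = inhibition above the mean of compounds lying between control limits plus 3 SD, set per campaign, cut at about 8.5% in these data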;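 also: 0% = DMSO-only wells as the low control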
Target sequence (P78536 215-824 limits assumed): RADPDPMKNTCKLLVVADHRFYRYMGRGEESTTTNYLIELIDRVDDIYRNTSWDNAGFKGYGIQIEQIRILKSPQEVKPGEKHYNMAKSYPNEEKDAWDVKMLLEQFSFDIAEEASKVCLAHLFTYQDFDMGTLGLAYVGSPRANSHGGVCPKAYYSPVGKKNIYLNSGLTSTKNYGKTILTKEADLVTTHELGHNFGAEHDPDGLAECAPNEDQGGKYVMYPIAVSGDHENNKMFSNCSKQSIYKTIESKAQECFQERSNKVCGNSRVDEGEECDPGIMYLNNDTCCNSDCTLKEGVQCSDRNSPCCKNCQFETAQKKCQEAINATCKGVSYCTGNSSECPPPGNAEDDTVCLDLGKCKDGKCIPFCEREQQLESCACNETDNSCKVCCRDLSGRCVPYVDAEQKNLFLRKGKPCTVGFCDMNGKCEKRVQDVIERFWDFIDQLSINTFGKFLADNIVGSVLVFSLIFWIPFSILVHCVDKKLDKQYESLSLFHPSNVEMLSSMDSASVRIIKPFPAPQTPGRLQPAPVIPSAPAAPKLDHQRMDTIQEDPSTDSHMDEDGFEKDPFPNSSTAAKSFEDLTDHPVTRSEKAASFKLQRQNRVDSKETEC
Numbers without * were called inactive; i = inactive; / = not tested or not shown.

SMILES	FAS-TE inh	GRIN3A LBD mod	proKLK7 act	ADAM10 inh	ADAM17 inh
O=S(=O)(c1ccc(F)cc1)N1CCn2c(nc3ccccc32)C1	-2	14*	-1	4	0
O=C(Nc1ccc(Nc2cccnc2)cc1)c1c[nH]c2ccccc12	/	/	0	-29	-11
CCOc1ccc(-n2c(SCc3cccc4ccccc34)nnc2-c2ccc(C)cc2)cc1	/	/	0	-1	-1
c1ccc(CNc2nc(-c3ccccc3)nc3ccccc23)cc1	35	10*	1	15	6
CCOC(=O)CNC(=O)N(C)[C@H]1C[C@H]2c3[nH]c4ccccc4c3CCN2C[C@H]1[C@H](C)O	-5	/	11	-125	-36
COc1ccc(N2CCN(C(=O)CNC(=O)Cc3ccc(Cl)cc3)CC2)cc1	-2	13*	0	-8	-1
CC(Cc1ccccc1)NC(=O)c1ccc([N+](=O)[O-])cc1 (centres undefined)	22	-2	0	-2	-1
COc1ccc(CNC(=O)c2cc(-c3ccccc3)c(N3CCOCC3)s2)cc1OC	/	/	0	8	7
O=C(COC(=O)CCc1nc2ccccc2c(=O)[nH]1)NC(=O)NC1CCCC1	4	12*	1	-12	1
COc1c(Cl)cc(Cl)cc1/C=C/C(=O)c1ccc(NC(=O)c2cccs2)cc1	39	30*	0	-3	0
COC(=O)C1=C(C)N(CC(C)C)C(=S)NC1c1cccc(Br)c1 (centres undefined)	/	/	0	10	2
Cc1sc2ncnc(N/N=C/c3cccc(O)c3)c2c1C	10	13*	0	1	0
COc1ccc(S[C@]2(C(=O)N3CCN(c4ncccn4)CC3)CC(=O)N[C@@H]2c2ccc(OC)cc2)cc1	/	/	1	2	0
C[C@H](O)[C@@H]1CN2CCc3ccc(N4CCOCC4)cc3[C@@H]2C[C@@H]1N(C)C(=O)c1ccccc1F	/	/	1	-17	-6
CN1C(C(=O)NCc2ccco2)CC2Cn3c(nc4cc(Cl)c(Cl)cc43)C21 (centres undefined)	4	1	0	0	1
COc1ccc([C@@H]2[C@@H]3C(=O)N(C(C)(C)C)C(=O)[C@@H]3[C@]3(Cc4ccccc4)C(=O)N(c4ccc(C(F)(F)F)cc4)C(=O)N23)cc1	40	-4	0	8	0
Cc1cc(-c2n[nH]c(=S)n2N=Cc2cc(Br)ccc2F)n[nH]1	/	/	0	5	1
C#CCN1CC(N2CCN(CCO)CC2)CS1(=O)=O (centres undefined)	/	/	1	-4	-1
COC(=O)C1=C(C)N(CCc2ccccc2)C(=O)/C1=C\c1ccco1	3	19*	0	-4	-2
CC(CCN1CCC(C(O)(c2ccccc2)c2ccccc2)CC1)Oc1ccc(OC(F)(F)F)cc1 (centres undefined)	/	/	1	10	7
CS(=O)(=O)c1ccc(CNC(=O)C2(C(F)(F)F)C/C(=C\Cc3ccccc3)CCCO2)cc1 (centres undefined)	6	16*	0	13	-1
CCS(=O)(=O)c1ncc(Cl)c(C(=O)Nc2ccc(C)cc2)n1	23	-1	0	5	-1
O=S1(=O)c2ccc(Br)cc2OC[C@@H](c2ccccc2)N1Cc1cn(CCC2OCCO2)nn1	/	/	0	-6	-4
Cc1ccc(F)cc1NC(=O)/C=C/c1ccc(S(=O)(=O)N2CCOCC2)cc1	18	15*	0	8	2
Cc1cc(Cl)ccc1OCC(=O)N1CCCCC1	-6	1	-1	0	-3
SMILES	FAS-TE inh	GRIN3A LBD mod	proKLK7 act	ADAM10 inh	ADAM17 inh
CCOc1ccc2nc(SCC(=O)c3ccc(O)cc3O)sc2c1	-1	16*	0	0	-5
O=C(Nc1ccc(Cl)c(Cl)c1)c1ccc2c(c1)OCO2	25	37*	0	6	0
Nc1c(C(=O)Nc2ccccc2F)sc2nc(-c3cccnc3)ccc12	0	15*	-3	-15	-6
Cc1cc(N2CCN(C(c3ccccc3)c3ccccc3)CC2)n2ncnc2n1	54*	-6	0	2	1
Cc1cccc(C2=NN(c3ccccc3)[C@H](CO)[C@H]2c2ccc(Cl)cc2)c1	26	23*	-162	i	i
COc1cccc(C=Nc2ccc(C)c(F)c2)c1O	-2	13*	1	-1	-1
COc1ccc(C(=O)Nc2ccncc2)cc1S(=O)(=O)N1CCOCC1	-6	-1	-1	-10	0
CCN(CC)C(=O)CC[C@H]1CC[C@]2(CCCN(Cc3ccccn3)C2)O1	/	/	0	-1	2

Screening results as filed in PubChem.
